# PubChem BioAssay (Tox21)
# Where “and” joins values, the source holds several entries; their conditions need not be identical. Equal entries are not always repeated. Inconclusive results are not listed. Where a call stands in place of a potency, no number is given. A structure can be active in one record and inactive in another. Calls of active or inactive are those of the source. Unless noted, calls come from the whole dose curve; as a rule, active = well fitted curve in the direction sought with a large enough effect in the repeat runs; inconclusive = weak or mixed curves; inactive = no such curve, though single readings can be large; an effect the other way counts as inactive or inconclusive.
# Experiments:
# [1] = molecular target: Retinoic acid receptor RXR-alpha (Homo sapiens) (UniProt P19793); experiment: qHTS assay to identify small molecule agonists of the RXR signaling pathway (AID 1159527; calls by dose curve; note: nearly all actives have a fitted effect of over 35% in size; note: potency is the fitted concentration of half-maximal effect)
# Sequence of Retinoic acid receptor RXR-alpha (Homo sapiens) (P19793 whole entry, looked up): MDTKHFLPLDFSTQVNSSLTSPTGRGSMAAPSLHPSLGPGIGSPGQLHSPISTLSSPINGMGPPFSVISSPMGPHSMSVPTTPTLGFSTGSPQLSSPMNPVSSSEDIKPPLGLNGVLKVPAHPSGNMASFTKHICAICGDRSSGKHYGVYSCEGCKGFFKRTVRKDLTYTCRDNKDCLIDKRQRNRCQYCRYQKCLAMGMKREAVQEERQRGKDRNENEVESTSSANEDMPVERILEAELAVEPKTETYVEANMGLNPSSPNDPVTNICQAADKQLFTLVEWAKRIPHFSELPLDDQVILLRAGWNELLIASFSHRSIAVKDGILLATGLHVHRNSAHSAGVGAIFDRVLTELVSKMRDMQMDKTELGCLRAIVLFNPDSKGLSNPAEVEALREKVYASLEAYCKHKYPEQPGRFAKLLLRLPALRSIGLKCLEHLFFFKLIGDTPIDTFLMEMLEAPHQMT
# How it was run: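 GeneBLAzer RXR-alpha-UAS-bla HEK 293T cells in medium with 2% charcoal-stripped FBS, pre-incubated 5 hr at 37 C, then exposed to compounds 16 hr. Beta-lactamase reporter read by FRET substrate, 2 hr room temperature, 460/530 nm emission.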
# [2] = qHTS assay to identify small molecule agonists of the RXR signaling pathway - cell viability counter screen (AID 1159529); note: series mostly up to about 77 µM; nearly all actives have a fitted effect of over 50% in size
# How it was run: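 RXR-alpha-UAS-bla HEK 293T cells in medium with 2% charcoal-stripped FBS were preincubated 5 hr, then exposed to compounds for 16 hr at 37 C. Viability was read as CellTiter-Glo luminescence after 30 min at room temperature.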
# [3] = qHTS assay to identify small molecule antagonists of the retinoid acid receptor (RAR) signaling pathway - cell viability counter screen (AID 1159551); note: nearly all actives have a fitted effect of over 35% in size
# How it was run: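 C3RL4 RARE-luciferase cells, 1,000/well, incubated overnight, then dosed with compound plus 1 uM retinol (final). After 6 hr at 37 C, viability read by CellTiter-Glo ATP luminescence following 30 min at room temperature.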
# [4] = qHTS assay to identify small molecule antagonists of the retinoic acid receptor (RAR) signaling pathway (AID 1159552; note: nearly all actives have a fitted effect of over 50% in size)
# How it was run: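 RARE-luc C3RL4 cells; cpds + 1 uM (final) retinol, 6 hr, 37 C/5% CO2; luciferase reagent, 30 min RT, luminescence readout. Inhibitors of retinol-driven signal scored.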
# [5] = qHTS assay to identify small molecule agonists of the retinoic acid receptor (RAR) signaling pathway (AID 1159553); note: potency is the fitted concentration of half-maximal effect
# How it was run: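 C3RL4 RARE-luciferase cells were seeded at 1,000/well and grown overnight at 37 C, then exposed to compounds for 6 hr at 37 C, 5% CO2. Luciferase reagent was added and luminescence was read after 30 min at room temperature.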
# [6] = qHTS assay to identify small molecule antagonists of the estrogen related receptor (ERR) signaling pathway from Tox21 library - cell viability counter screen (AID 1224834); note: nearly all actives have a fitted effect of over 30% in size
# How it was run: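 ERR reporter cells, 2,000 per well, rested 6 h, then exposed to compound in DMSO for 17.5 hours at 37 C. Viability read as fluorescence after 30 min with CellTiter-Fluor.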
# [7] = molecular target: Luciferin 4-monooxygenase (Photinus pyralis) (UniProt P08659); experiment: qHTS assay to identify small molecule inhibitors of firefly luciferase (AID 1224835); note: nearly all actives have a fitted effect of over 25% in size; note: potency is the fitted concentration of half-maximal effect
# Sequence of Luciferin 4-monooxygenase (Photinus pyralis) (P08659 whole entry, looked up): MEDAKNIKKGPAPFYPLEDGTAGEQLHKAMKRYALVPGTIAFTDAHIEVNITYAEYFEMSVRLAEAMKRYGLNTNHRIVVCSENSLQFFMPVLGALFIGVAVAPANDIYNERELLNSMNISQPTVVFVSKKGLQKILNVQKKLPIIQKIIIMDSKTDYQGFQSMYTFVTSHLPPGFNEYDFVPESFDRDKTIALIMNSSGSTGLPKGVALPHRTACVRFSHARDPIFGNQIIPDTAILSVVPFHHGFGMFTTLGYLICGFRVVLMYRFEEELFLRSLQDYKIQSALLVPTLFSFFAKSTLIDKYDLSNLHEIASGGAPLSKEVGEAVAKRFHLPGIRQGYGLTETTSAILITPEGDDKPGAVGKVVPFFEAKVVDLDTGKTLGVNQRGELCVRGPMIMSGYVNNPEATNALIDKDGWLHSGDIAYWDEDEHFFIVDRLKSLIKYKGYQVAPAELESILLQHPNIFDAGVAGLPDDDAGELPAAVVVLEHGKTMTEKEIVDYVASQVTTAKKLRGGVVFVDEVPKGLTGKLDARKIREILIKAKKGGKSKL
# How it was run: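 Biochemical qHTS: compounds run as interplate titrations against purified firefly enzyme, with D-luciferin and ATP each at its KM concentration. Light output recorded by CCD imaging.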
# [8] = qHTS assay to identify small molecule agonists of the constitutive androstane receptor (CAR) signaling pathway - cell viability counter screen (AID 1224836); note: series mostly up to about 92 µM; nearly all actives have a fitted effect of over 45% in size
# How it was run: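 HepG2 cells stably carrying hCAR and a CYP2B6-2.2kb reporter were plated 4 h, then given compounds at 15 concentrations plus PK11195 (final 0.75 uM). After 23 h at 37 C, viability was read by CellTiter-Fluor fluorescence.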
# [9] = qHTS assay to identify small molecule antagonists of the constitutive androstane receptor (CAR) signaling pathway - cell viability counter screen (AID 1224837); note: series mostly up to about 92 µM; nearly all actives have a fitted effect of over 45% in size
# How it was run: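 HepG2 cells stably carrying hCAR and CYP2B6-2.2kb reporter, stimulated with 50 nM CITCO and compounds at 15 concentrations for 23 h at 37 C. Viability measured by CellTiter-Fluor fluorescence.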
# [10] = molecular target: Nuclear receptor subfamily 1 group I member 3 (Homo sapiens) (UniProt Q14994); experiment: qHTS assay to identify small molecule antagonists of the constitutive androstane receptor (CAR) signaling pathway (AID 1224838); note: nearly all actives have a fitted effect of over 40% in size
# Sequence of Nuclear receptor subfamily 1 group I member 3 (Homo sapiens) (Q14994 whole entry, looked up): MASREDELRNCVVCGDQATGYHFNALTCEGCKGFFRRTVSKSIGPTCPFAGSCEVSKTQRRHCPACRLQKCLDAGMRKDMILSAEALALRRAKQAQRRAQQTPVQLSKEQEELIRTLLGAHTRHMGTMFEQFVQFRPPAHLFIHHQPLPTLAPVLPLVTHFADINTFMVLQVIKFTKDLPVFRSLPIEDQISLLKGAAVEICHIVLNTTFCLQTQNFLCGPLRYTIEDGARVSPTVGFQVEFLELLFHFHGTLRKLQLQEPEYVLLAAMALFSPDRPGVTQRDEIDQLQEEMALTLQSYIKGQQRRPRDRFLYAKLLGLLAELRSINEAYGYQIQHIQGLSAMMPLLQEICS
# How it was run: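 HepG2 cells stably carrying hCAR and a CYP2B6-2.2kb luciferase reporter, seeded 4 hrs before compound (15 concentrations). Stimulated with 50 nM CITCO for 24 hr at 37 C. ONE-Glo luminescence read after 30 min at room temperature.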
# [11] = molecular target: Nuclear receptor subfamily 1 group I member 3 (Homo sapiens) (UniProt Q14994); experiment: qHTS assay to identify small molecule agonists of the constitutive androstane receptor (CAR) signaling pathway (AID 1224839); note: nearly all actives have a fitted effect of over 15% in size; note: potency is the fitted concentration of half-maximal effect
# How it was run: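 HepG2 cells stably expressing hCAR and a CYP2B6-2.2kb luciferase reporter were treated with compounds at 15 concentrations plus 0.75 uM PK11195 (final) for 24 h at 37 C; luminescence was read after ONE-Glo addition.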
# [12] = qHTS assay to identify small molecule antagonists of the estrogen related receptor signaling pathway with the pleiotropic PPARgamma coactivator (PGC) from Tox21 10K library - cell viability counter screen (AID 1224840; active = well fitted cell-killing curve with a large enough effect in the repeat runs, not every such curve was filed as active; note: nearly all actives have a fitted effect of over 40% in size)
# How it was run: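 PGC/ERR cells (2,000/well) plated 6 h, then compound-treated for 17.5 h at 37 C. Viability measured by CellTiter-Fluor fluorescence after 30 min at 37 C, multiplexed with the pathway assay.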
# [13] = qHTS assay to identify small molecule antagonists of the estrogen related receptor signaling pathway with the pleiotropic PPARgamma coactivator (PGC) from Tox21 10K library (AID 1224841; call rule not given here; note: series mostly up to about 92 µM; actives are mostly falling curves and most rising ones were filed inactive; nearly all actives have a fitted effect of over 50% in size)
# How it was run: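 PGC/ERR cell line, 2,000 cells/well, pre-incubated 6 hours at 37 C, then exposed to compounds for 18 hours at 37 C; luciferase read with One-Glo luminescence after 30 min at room temperature.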
# [14] = molecular target: Thyrotropin receptor (Homo sapiens) (UniProt P16473); experiment: qHTS assay to identify small molecule agonists of the thyroid stimulating hormone receptor (TSHR) signaling pathway (AID 1224843; calls by dose curve; note: nearly all actives have a fitted effect of over 45% in size)
# Sequence of Thyrotropin receptor (Homo sapiens) (P16473 whole entry, looked up): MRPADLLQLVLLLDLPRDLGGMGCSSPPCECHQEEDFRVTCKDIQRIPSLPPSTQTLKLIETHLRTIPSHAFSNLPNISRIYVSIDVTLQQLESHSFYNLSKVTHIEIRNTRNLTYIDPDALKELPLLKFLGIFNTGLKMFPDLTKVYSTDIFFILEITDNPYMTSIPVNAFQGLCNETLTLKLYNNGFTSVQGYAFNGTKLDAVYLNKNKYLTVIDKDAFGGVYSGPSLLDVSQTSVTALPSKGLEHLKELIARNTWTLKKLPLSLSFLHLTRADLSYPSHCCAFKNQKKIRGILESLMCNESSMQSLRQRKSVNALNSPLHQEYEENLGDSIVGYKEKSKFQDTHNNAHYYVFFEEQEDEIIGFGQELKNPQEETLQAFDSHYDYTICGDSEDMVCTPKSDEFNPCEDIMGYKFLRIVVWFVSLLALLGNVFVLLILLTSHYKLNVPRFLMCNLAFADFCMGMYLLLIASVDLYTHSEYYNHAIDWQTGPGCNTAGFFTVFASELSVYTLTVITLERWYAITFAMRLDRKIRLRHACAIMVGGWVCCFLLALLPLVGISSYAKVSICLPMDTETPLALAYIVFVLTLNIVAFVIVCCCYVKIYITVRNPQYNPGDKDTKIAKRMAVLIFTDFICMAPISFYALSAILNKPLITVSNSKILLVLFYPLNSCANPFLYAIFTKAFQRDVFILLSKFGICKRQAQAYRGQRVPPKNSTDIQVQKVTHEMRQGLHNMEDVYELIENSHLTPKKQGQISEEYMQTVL
# How it was run: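 TSHR-HEK293 cells in agonist mode, 30 min room-temperature step, then cAMP measured by competitive HTRF (cAMP-d2 with anti-cAMP cryptate) after 1 h at room temperature. Tested at 15 concentrations in triplicate.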
# [15] = qHTS assay to identify small molecule antagonists of the estrogen related receptor (ERR) signaling pathway - cell viability counter screen (AID 1224818); note: series mostly up to about 46 µM
# How it was run: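 ERR cells, 2,000 per well, compound added after 6 h and incubated 17.5 h at 37 C. Viability read by CellTiter-Fluor fluorescence after a further 30 min at 37 C.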
# [16] = qHTS assay to identify small molecule antagonists of the estrogen related receptor signaling pathway with the pleiotropic PPARgamma coactivator (PGC) cell viability counter screen (AID 1224822; note: series mostly up to about 46 µM)
# How it was run: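 PGC/ERR cells rested 6 h, then compound-treated 17.5 h at 37 C. CellTiter-Fluor added for 30 min at 37 C, viability measured by fluorescence intensity.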
# [17] = qHTS assay to identify small molecule antagonists of the estrogen related receptor (ERR) signaling pathway (AID 1224819;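 note: luminescence from an ERR-driven luciferase reporter measured with One-Glo reagent; series mostly up to about 46 µM; nearly all actives have a fitted effect of over 50% in size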)
# How it was run: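 ERR reporter cell line (NTP) plated at 2,000 cells/well, settled 6 h at 37C/5% CO2, then exposed to LOPAC compounds for 18 h at 37C. One-Glo luciferase luminescence read after 30 min at room temperature.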
# [18] = qHTS assay to identify small molecule agonists of the estrogen related receptor (ERR) signaling pathway (AID 1224820)
# How it was run: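 ERR reporter cell line (from NTP), 2,000 cells/well, incubated 6 h before compound addition, then 18 h at 37 C. Luminescence measured 30 min after One-Glo reagent at room temperature.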
# [19] = tested on: estrogen-related receptor alpha (ERRalpha) with PGC-1alpha coactivator, human; experiment: qHTS assay to identify small molecule antagonists of the estrogen related receptor signaling pathway with the pleiotropic PPARgamma coactivator (PGC) (AID 1224821; calls by dose curve)
# How it was run: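 PGC/ERR reporter cell line, plated 6 h before compound addition, then exposed 18 h at 37 °C. Luciferase activity read by luminescence 30 min after One-Glo addition; decrease indicates antagonism.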
# [20] = qHTS assay to identify small molecule agonists of the estrogen related receptor signaling pathway with the pleiotropic PPARgamma coactivator (PGC) (AID 1224823)
# How it was run: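 PGC/ERR reporter cells seeded 6 h, then exposed to compounds (23 nL in DMSO) for 18 h at 37 C. One-Glo luciferase luminescence read after 30 min at room temperature.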
Structure (SMILES),Potency [1],outcome [2],outcome [3],Potency [4],Potency [5],Potency [6],Potency [7],Potency [8],Potency [9],Potency [10],Potency [11],Potency [12],Potency [13],Potency [14],outcome [15],outcome [16],outcome [17],outcome [18],outcome [19],outcome [20]
COc1nc(NC(C)C)nc(NC(C)C)n1,inactive,inactive,inactive,inactive,inactive,inactive,inactive,inactive,inactive,inactive,inactive,inactive,inactive,inactive,–,–,–,–,–,–
CCCCC(CC)C(=O)Cl (stereo unspecified),inactive,inactive,inactive,inactive,inactive,inactive,inactive,inactive,inactive,inactive,inactive,inactive,–,inactive,–,–,–,–,–,–
Nc1nc(N)nc(NC2CC2)n1,inactive,inactive,inactive,inactive,inactive,inactive,inactive,inactive,inactive,–,–,inactive,inactive,inactive,–,–,–,–,–,–
O=C(O)Cc1ccccc1,inactive,inactive,inactive,inactive,inactive,inactive,inactive,inactive,inactive,inactive,inactive,inactive,inactive,–,–,–,–,–,–,–
CN(C)C(=O)C(c1ccccc1)c1ccccc1,inactive,inactive,inactive,inactive,inactive,inactive,inactive,inactive,inactive,inactive,26.9 µM (active) and 12.2 µM (active),inactive,–,–,–,–,–,–,–,–
Clc1cnc(Oc2ccc(Oc3ncc(Cl)cc3Cl)cc2)c(Cl)c1,inactive,inactive,inactive,inactive,inactive,inactive,inactive,inactive,inactive,inactive,inactive,inactive,–,inactive,inactive,inactive,–,–,–,–
CNCC(O)c1ccc(O)cc1 (stereo unspecified),inactive,inactive,inactive,inactive,inactive,inactive,inactive,inactive,inactive,inactive,inactive,inactive,inactive,inactive,inactive,inactive,inactive,inactive,inactive,inactive
COS(=O)(=O)OC,inactive,inactive,inactive,inactive,inactive,inactive,inactive,inactive,inactive,–,–,inactive,–,–,–,–,–,–,–,–
CCOc1ccc(N)cc1,11 µM (active) and inactive,inactive,inactive,inactive,inactive,inactive,inactive and 79.6 µM (active),inactive,inactive,inactive,inactive,inactive,inactive,inactive,–,–,–,–,–,–
CCOC(=O)CC(SP(=O)(OC)OC)C(=O)OCC (stereo unspecified),inactive,inactive,inactive,inactive,inactive,inactive,inactive,inactive,inactive,inactive,inactive,inactive,–,inactive,–,–,–,–,–,–
Cc1cccc(C)c1NC(=O)CN1CCCC1=O,inactive,inactive,inactive,inactive,inactive,inactive,inactive,inactive,inactive,–,–,inactive,–,–,inactive,inactive,–,–,–,–
CCOP(=S)(OCC)Oc1ccc([N+](=O)[O-])cc1,inactive,inactive,inactive,inactive,inactive,inactive,inactive,inactive,inactive,inactive,–,inactive,–,inactive,–,–,–,–,–,–
CC(C)c1cccc(C(C)C)c1O,inactive,inactive,inactive,inactive,inactive,inactive,inactive,inactive,inactive,inactive,–,inactive,inactive,inactive,inactive,inactive,inactive,inactive,inactive,inactive
Nc1cc(Cl)cc(Cl)c1,inactive,inactive,inactive,inactive,inactive,inactive,inactive,inactive,inactive,inactive,inactive,inactive,–,inactive,–,–,–,–,–,–
ClC(Cl)c1ccccc1,inactive,inactive,inactive,inactive,inactive,inactive,inactive,inactive,inactive,inactive,inactive,inactive,inactive,–,–,–,–,–,–,–
CN(C)CCC#N,inactive,inactive,inactive,inactive,inactive,inactive,inactive,inactive,inactive,–,–,inactive,–,–,–,–,–,–,–,–
COC(C)(C)CCCC(C)C/C=C/C(C)=C/C(=O)OC(C)C (stereo unspecified),inactive,inactive,inactive,inactive,inactive,inactive,inactive,inactive,inactive,inactive,inactive,inactive,inactive,inactive,–,–,–,–,–,–
N#Cc1cccc(C#N)c1,inactive,inactive,inactive,inactive,inactive,inactive,inactive,inactive,inactive,inactive,inactive,inactive,–,inactive,–,–,–,–,–,–
COC(=O)Nc1cccc(OC(=O)Nc2cccc(C)c2)c1,inactive,inactive,inactive,inactive,8.63 µM (active) and 19.3 µM (active),inactive,6.33 µM (active) and 12.6 µM (active),inactive,inactive,inactive,30.6 µM (active) and 4.86 µM (active),inactive,inactive,–,–,–,–,–,–,–
CN(C)C(=O)Nc1cccc(C(F)(F)F)c1,inactive,inactive,inactive,inactive,inactive,inactive,inactive,inactive,inactive,inactive,inactive,inactive,–,inactive,–,–,–,–,–,–
Cc1ccc(N=C=O)cc1N=C=O,inactive,inactive,inactive,inactive,inactive,inactive,40.9 µM (active) and 63.1 µM (active) and inactive,inactive,inactive,inactive,inactive,inactive,inactive,–,–,–,–,–,–,–
O=P1(NCCCl)OCCCN1CCCl (stereo unspecified),inactive,inactive,inactive,inactive,inactive,inactive,inactive,inactive,inactive,inactive,–,inactive,inactive,inactive,–,–,–,–,–,–
Cc1ccc(N)cc1,inactive and 19.5 µM (active),inactive,inactive,inactive,61.5 µM (active) and inactive,inactive,inactive,inactive,inactive,inactive,2.45 µM (active),inactive,inactive,inactive,–,–,–,–,–,–
Cl[C@H]1OCCO[C@@H]1Cl,inactive,inactive,inactive,inactive,inactive,inactive,inactive,inactive,inactive,inactive,inactive,inactive,inactive,inactive,–,–,–,–,–,–
Cc1cccc(N)c1C,11.4 µM (active) and inactive,inactive,inactive,inactive,inactive,inactive,inactive,inactive,inactive,inactive,inactive and 61.1 µM (active),inactive,–,inactive,–,–,–,–,–,–
OCC(O)CCl (stereo unspecified),inactive,inactive,inactive,inactive,inactive,inactive,inactive,inactive,inactive,inactive,inactive,inactive,–,inactive,–,–,–,–,–,–
CNC(=O)O/N=C/C(C)(C)S(C)=O (stereo unspecified),inactive,inactive,inactive,inactive,inactive,inactive,inactive,inactive,inactive,inactive,inactive,inactive,–,inactive,–,–,–,–,–,–
O=[N+]([O-])c1ccc(Cl)c(Cl)c1,inactive,inactive,inactive,inactive,inactive,inactive,inactive,inactive,inactive,inactive,inactive,inactive,inactive,inactive,–,–,–,–,–,–
Cc1cc(Cl)ccc1OC(C)C(=O)O (stereo unspecified),inactive,inactive,inactive,inactive,inactive,inactive,inactive,inactive,inactive,–,inactive,inactive,–,–,–,–,–,–,–,–
